# Sampled rows, rich in hits. Any-hit rate of the full collection: about 4.8%.
# ssDAF-12 act – S. stercoralis DAF-12 nuclear receptor activators, primary screen, cell-based, luminescence, HEK293, GRIP1 co-expression, lit1-tk-luc; HEK293 ssDAF-12/GRIP1 lit1-tk-luc reporter; % of 3 µM dafachronic acid response; 370,000 tested, 1% active; AID 652126, 2013; Nuclear hormone receptor DAF-12 (Strongyloides stercoralis); activation, % at 6.8 µM;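 active means activation above the mean over all tested compounds plus 3 SD, cut at about 0.9% in these data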;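 further: 0% = DMSO-only wells and 100% = 3 µM delta7-dafachronic acid wells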
# DAX1 inh-1 – DAX1 (NR0B1) inhibitors, primary screen, cell-based, HEK293, Gal4-DAX1, luciferase luminescence; Nuclear receptor subfamily 0 group B member 1 (Homo sapiens), P51843; HEK293 Gal4-DAX1 luciferase reporter; inhibition, % at 6.75 µM; 340,000 tested, 0.99% active; AID 504766, 2011;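 active means inhibition above the mean over all tested compounds plus 3 SD, cut at about 4.2% in these data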;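 further: 0% = DAX1-transfected cells with DMSO and 100% = empty-vector control cells with DMSO; inhibition shows as a rise in luminescence from relieved DAX1 repression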
# SMARCA2 act – SMARCA2 (BRM) function activators, primary screen, cell-based, luminescence, high throughput; MG213 cells, MMTV-luciferase reporter, dexamethasone, overnight; activation, % at 9.1 µM; 370,000 tested, 1% active; in the data active means activation above about 7.8%;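 further: 0% = vehicle wells and 100% = reference activator wells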
# hcDAF-12 act – H. contortus DAF-12 nuclear receptor activators, primary screen, cell-based, luminescence, HEK293, lit1-tk-luc reporter | activation, % at 6.8 µM | 370,000 tested, 1.4% active | HEK293 hcDAF-12 lit1-tk-luc reporter; 0% DMSO, 100% Δ7-dafachronic acid;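 active means activation above the mean of all tested compounds plus 3 SD, cut at about 5.5% in these data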;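 further: 100% = response to 3 µM Δ7-dafachronic acid high control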
# DAX1 inh-2 – DAX1 (NR0B1) inhibitors on StAR promoter, primary screen, cell-based, luminescence, SF-1 (NR5A1), full-length DAX-1; AID 652010, 2013; HEK293T StAR-luciferase reporter, SF-1/DAX-1 repression relief; 370,000 tested, 1.1% active; inhibition, % at 6.8 µM;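 active means inhibition above the mean over all tested compounds plus 3 SD, cut at about 3.6% in these data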;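 further: 0% = DAX-1 cells with DMSO and 100% = cells lacking DAX-1 with DMSO; higher inhibition means more luminescence from relief of DAX-1 repression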
# hgDAF12 agonist – H. glycines DAF-12 receptor agonists, primary screen, cell-based, luminescence, HEK293, GAL4 fusion, UAS-luciferase | activation, % at 6.8 µM | HEK293 GAL4-hgDAF12 UAS-luciferase reporter, agonist luminescence; normalized to butyrate control | Nuclear hormone receptor DAF-12 (Heterodera glycines), GAL4 fusion | 370,000 tested, 1.8% active;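 active means activation above a cutoff set at the mean of all screened compounds plus 3 SD, cut at about 10% in these data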;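 further: 0% = DMSO wells and 100% = sodium butyrate wells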
# LXRb hcDAF ctr – LXR agonists, Gal4 luciferase reporter, confirmation, counter-screen for hcDAF-12 agonist project, cell-based, luminescence, HEK293, H. contortus campaign | 3,400 tested, under 10 active | shares compounds with hcDAF-12 act | HEK293 Gal4-LXR tk-luc reporter, 24 h; normalized: DMSO 0%, positive control 100% | activation, % at 6.8 µM;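 active means mean percent activation of the reporter above a cutoff set as the average over tested compounds plus their standard deviation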
# Target sequence (P55055 whole entry, looked up, the tested form may be a part): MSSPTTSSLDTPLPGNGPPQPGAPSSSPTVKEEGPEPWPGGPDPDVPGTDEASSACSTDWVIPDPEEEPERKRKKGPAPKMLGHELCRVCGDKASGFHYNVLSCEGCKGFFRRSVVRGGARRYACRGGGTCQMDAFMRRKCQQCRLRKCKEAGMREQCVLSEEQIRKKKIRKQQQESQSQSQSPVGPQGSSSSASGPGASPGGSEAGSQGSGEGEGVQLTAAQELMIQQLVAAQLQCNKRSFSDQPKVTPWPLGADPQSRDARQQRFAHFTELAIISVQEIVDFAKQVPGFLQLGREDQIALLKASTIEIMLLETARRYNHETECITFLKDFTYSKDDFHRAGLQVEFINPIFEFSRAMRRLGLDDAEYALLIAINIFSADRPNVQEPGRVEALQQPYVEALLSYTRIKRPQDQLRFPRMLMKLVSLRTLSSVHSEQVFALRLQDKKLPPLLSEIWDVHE
# hcDAF12 ag – H. contortus DAF-12 receptor agonists, confirmation, cell-based, luminescence, HEK293, lit1-tk-luc, triplicate; AID 743032, 2013; shares compounds with hcDAF-12 act; HEK293 hcDAF-12 lit1-tk-luc reporter; % of Δ7-dafachronic acid response; activation, % at 6.8 µM; 3,400 tested, 61% active;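 active means mean activation across triplicate tests above the threshold derived from the earlier primary screen, cut at about 5.5% in these data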;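 further: 0% = DMSO only wells and 100% = 3 µM Δ7-dafachronic acid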
# Active calls of the source: *; . = no result shown.
SMILES,ssDAF-12 act,DAX1 inh-1,SMARCA2 act,hcDAF-12 act,DAX1 inh-2,hgDAF12 agonist,LXRb hcDAF ctr,hcDAF12 ag
CC1CCCC(=NNc2ccc3ccccc3n2)C1 (stereo unspecified),0,3,1,6.7*,1,3,0,3
O=C(OCC(=O)N1CCCCCC1)c1cccnc1Cl,-1,1,2,4,2,5,.,.
CC(C)Sc1nc2c([nH]c3ccccc32)c(=O)n1C,1.0*,0,-4,11*,0,0,0,7.1*
Cn1c(SCC(=O)Nc2ccc(F)cc2)nc2c([nH]c3ccccc32)c1=O,-1,0,-5,1,1,2,.,.
COc1ccc(S[C@]2(C(=O)N3CCN(C(C)=O)CC3)CC(=O)N(C(=O)CCc3ccccc3)[C@@H]2c2ccc(OC)cc2)cc1,-2,.,-6,3,-1,3,.,.
Cc1ccc(C)c(S(=O)(=O)Nc2ccc(O)c3ccccc23)c1,-1,-2,1,8.0*,-1,-4,0,3
O/C(=C\c1ccc2ccccc2n1)c1ccncc1,1.2*,2,6,8.6*,4,12*,1,12*
Cc1ccc(S(=O)(=O)Nc2nc(C)cc(NN)n2)cc1,-1,-3,-2,1,0,-3,.,.
COc1ccc(SC2=C[C@@]3(O)CC[C@@H](O)[C@@](Sc4ccc(OC)cc4)(C2=O)[C@H]3O)cc1,-1,.,-2,-3,-2,-2,.,.
COC(=O)c1[nH]c2ccccc2c1CN1CCOCC1,-1,-1,-1,7.5*,0,2,0,2
O=C(Oc1ccccc1/C=C\C(=O)c1cc2ccccc2o1)c1cccc(F)c1,0,3,3,11*,0,10,1,7.2*
Cc1cccc(/C=C2\CCC(=C3SCCCS3)C2=O)c1,-1,-4,4,7.5*,2,9,1,7.6*
O=C(CSc1nnc(-c2cccnc2)n1Cc1ccco1)c1ccccc1,-1,1,-2,6.6*,1,-2,0,2
Nc1ccc2nc(-c3ccccc3)sc2c1,0,-3,4,9.7*,2,11*,2,7.1*
Cc1nc2sc(C(=O)Nc3ccccc3)c(N)c2c(C)c1[N+](=O)[O-],1.6*,6.9*,0,8.1*,4.0*,10,1,9.4*
COc1ccccc1-c1nnc(SCc2nc3ccccc3s2)n1C,1,2,2,8.6*,0,1,0,3
O=C(Nc1nc2ncccn2c1-c1ccc(F)c(F)c1)C1CC1,-1,.,-3,-1,0,4,.,.
Cn1nc(-c2ccccc2)c2nc3ccccc3nc21,1,0,0,6.8*,0,3,0,6.1*
CCCOc1ccc(CN(CCO)CCO)cc1[N+](=O)[O-],0,1,1,7.3*,1,2,0,4

# Screens as filed in PubChem BioAssay.
